Holding throughout (experiment): DAPPL (digital affinity profiling via proximity ligation, sequencing); 10 mM Tris-HCl pH 7.5, 50 mM NaCl, 1 mM DTT, 4% glycerol, room temperature, 30 min; GST-TFs on glutathione beads, 16-mer random dsDNA library, 0.1% formaldehyde crosslink after washing; high values mean tight binding
One assay deals with T1, FEV (Homo sapiens, UniProt Q99581 1-238).
T1 sequence: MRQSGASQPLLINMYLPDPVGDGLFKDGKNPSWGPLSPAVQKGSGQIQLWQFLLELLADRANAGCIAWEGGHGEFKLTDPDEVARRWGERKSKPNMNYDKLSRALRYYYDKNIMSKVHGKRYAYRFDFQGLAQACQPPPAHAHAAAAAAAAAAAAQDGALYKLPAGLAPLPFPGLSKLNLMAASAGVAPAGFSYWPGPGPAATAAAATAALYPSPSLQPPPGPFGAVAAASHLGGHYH
Particulars: protein: recombinant; tags: N-terminal GST; dsDNA, one strand shown. The gist of the method:
(§1)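 In yeast, human transcription factors were expressed with a GST fusion, then pulled down on glutathione beads and given DNA barcodes. Pooled with a tag-only sample, they were exposed to 200 nmole of a 16-mer random double-stranded DNA library (Tris/NaCl/DTT/glycerol buffer, room temperature, 30 min), washed, crosslinked with 0.1% formaldehyde, proximity-ligated using BsaI/T4 ligase for 1 h at 37 °C, PCR-amplified and read on an Illumina NextSeq500. Each hexamer's frequency of reads for a factor, divided by the matching frequency for the tag-only sample, gives the binding signal.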

For the next assay, the target named is ETV5 (Homo sapiens, UniProt P41161 1-510). Particulars: protein: recombinant; tags: N-terminal GST; dsDNA, one strand shown. Summed up: as §1
ETV5, sequence (P41161 whole entry): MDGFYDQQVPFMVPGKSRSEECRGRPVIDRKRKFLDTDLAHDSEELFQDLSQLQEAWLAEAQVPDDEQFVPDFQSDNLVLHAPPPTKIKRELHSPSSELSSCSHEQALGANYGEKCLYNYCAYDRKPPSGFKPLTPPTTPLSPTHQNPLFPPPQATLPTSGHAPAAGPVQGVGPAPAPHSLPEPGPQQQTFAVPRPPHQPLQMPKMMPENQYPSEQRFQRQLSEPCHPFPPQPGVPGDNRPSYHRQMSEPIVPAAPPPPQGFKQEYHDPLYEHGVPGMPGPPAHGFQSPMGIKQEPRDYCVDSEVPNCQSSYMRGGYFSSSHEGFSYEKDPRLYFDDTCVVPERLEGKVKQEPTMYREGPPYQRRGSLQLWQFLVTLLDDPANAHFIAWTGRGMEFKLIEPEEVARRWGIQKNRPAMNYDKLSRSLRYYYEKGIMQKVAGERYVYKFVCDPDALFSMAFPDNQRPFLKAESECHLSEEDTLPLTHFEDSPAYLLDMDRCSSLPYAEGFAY
The target of the next assay is HSF1 (Homo sapiens, UniProt Q00613 1-529). Particulars: protein: recombinant; tags: N-terminal GST; chain copies: 3; dsDNA, one strand shown. The gist of the method: as §1
HSF1, sequence (Q00613 whole entry): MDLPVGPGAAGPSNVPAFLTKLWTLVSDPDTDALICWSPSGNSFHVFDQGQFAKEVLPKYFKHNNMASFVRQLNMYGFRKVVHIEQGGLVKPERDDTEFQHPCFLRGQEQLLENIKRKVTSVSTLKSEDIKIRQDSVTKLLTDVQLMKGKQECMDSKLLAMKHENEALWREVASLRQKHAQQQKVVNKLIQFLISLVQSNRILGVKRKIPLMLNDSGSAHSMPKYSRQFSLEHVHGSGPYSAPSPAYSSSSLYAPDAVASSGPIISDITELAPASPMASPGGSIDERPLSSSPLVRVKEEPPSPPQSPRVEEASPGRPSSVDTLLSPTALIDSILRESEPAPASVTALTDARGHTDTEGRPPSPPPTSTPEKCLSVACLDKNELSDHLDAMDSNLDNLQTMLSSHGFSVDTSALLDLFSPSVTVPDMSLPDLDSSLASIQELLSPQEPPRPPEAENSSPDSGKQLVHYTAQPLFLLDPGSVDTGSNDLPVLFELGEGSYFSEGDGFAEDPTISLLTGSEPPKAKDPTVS
The next assay has as its target T2, SPIC (Homo sapiens, UniProt Q8N5J4 1-248).
T2 sequence: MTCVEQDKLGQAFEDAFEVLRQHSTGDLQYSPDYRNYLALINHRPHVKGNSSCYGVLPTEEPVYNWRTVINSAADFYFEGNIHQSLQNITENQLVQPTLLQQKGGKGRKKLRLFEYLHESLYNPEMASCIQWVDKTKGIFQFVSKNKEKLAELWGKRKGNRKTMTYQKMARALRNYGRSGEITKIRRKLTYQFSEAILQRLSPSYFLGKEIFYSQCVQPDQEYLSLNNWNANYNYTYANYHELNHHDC
Particulars: protein: recombinant; tags: N-terminal GST; dsDNA, one strand shown. Summed up: as §1

A further assay has as its target ELF4 (Homo sapiens, UniProt Q99607 1-663). Particulars: protein: recombinant; tags: N-terminal GST; dsDNA, one strand shown. The gist of the method: as §1
The target in another assay is T3, ELK4 (Homo sapiens, UniProt P28324-2 1-405).
T3 sequence: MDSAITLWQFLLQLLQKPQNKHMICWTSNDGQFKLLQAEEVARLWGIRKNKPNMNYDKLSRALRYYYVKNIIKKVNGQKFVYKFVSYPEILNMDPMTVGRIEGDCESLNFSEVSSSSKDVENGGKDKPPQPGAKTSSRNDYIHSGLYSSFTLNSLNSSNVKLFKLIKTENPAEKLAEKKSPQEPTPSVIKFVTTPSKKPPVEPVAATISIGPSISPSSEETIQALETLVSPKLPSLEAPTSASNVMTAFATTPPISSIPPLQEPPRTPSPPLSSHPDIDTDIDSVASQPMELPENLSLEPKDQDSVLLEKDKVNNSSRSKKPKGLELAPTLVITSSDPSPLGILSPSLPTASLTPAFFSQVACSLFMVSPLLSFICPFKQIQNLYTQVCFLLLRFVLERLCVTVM
Particulars: protein: recombinant; tags: N-terminal GST; dsDNA, one strand shown. The gist of the method: as §1

A further assay addresses T4, ETV2 (Homo sapiens, UniProt O00321 1-342).
T4 sequence: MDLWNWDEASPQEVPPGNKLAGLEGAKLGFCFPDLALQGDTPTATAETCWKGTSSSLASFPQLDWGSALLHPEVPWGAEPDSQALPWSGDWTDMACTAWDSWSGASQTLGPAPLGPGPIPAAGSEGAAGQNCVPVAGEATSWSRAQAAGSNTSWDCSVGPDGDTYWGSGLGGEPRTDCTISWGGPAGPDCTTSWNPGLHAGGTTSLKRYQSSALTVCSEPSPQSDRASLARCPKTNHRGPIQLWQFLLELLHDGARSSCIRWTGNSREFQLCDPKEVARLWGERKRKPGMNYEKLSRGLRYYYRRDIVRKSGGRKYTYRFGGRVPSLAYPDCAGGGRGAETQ
Particulars: protein: recombinant; tags: N-terminal GST; dsDNA, one strand shown. Summed up: as §1

In another assay the target is T5, ELF3 (Homo sapiens, UniProt P78545 1-371).
T5 sequence: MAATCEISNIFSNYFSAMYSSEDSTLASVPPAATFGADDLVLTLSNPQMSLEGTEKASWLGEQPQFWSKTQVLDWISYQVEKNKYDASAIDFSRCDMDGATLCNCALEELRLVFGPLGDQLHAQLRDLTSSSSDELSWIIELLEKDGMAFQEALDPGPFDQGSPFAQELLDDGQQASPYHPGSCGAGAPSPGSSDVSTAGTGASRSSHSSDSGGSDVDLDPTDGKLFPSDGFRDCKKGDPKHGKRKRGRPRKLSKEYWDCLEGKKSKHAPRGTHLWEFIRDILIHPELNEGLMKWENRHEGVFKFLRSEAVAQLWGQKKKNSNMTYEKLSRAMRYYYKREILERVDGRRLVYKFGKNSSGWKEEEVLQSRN
Particulars: protein: recombinant; tags: N-terminal GST; dsDNA, one strand shown. Summed up:
as §1

The target in another assay is CRX (Homo sapiens, UniProt O43186 1-299). Particulars: protein: recombinant; tags: N-terminal GST; dsDNA, one strand shown. The gist of the method: as §1
CRX, sequence (O43186 whole entry): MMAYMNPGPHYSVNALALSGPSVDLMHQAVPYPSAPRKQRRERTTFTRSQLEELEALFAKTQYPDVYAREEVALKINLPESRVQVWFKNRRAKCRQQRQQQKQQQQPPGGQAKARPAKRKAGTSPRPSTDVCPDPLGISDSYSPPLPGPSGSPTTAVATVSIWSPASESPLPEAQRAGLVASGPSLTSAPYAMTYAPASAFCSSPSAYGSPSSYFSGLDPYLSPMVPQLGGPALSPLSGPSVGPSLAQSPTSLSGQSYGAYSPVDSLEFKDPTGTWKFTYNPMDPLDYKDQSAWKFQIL
In the next assay the target is ETV1 (Homo sapiens, UniProt P50549 1-477). Particulars: protein: recombinant; tags: N-terminal GST; dsDNA, one strand shown. The gist of the method:
as §1

For another assay, the target named is T6, ERF (Homo sapiens, UniProt P50548 1-548).
T6 sequence: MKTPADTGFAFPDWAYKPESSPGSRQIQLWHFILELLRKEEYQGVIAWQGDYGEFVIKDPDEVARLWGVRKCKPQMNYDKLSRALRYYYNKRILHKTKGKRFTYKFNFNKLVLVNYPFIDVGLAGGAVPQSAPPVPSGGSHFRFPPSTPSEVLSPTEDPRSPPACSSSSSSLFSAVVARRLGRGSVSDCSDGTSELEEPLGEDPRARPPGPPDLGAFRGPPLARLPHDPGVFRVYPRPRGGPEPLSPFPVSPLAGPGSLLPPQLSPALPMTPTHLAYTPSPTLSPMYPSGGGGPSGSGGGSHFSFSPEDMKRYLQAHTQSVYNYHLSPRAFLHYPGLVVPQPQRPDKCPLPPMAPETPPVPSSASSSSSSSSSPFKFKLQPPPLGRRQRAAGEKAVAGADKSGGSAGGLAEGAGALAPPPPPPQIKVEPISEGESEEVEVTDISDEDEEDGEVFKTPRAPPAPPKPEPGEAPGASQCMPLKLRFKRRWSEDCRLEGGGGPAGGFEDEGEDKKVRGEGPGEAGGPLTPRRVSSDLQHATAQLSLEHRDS
Particulars: protein: recombinant; tags: N-terminal GST; dsDNA, one strand shown. The gist of the method:
as §1

Another assay deals with T7, ETV3L (Homo sapiens, UniProt Q6ZN32 1-361).
T7 sequence: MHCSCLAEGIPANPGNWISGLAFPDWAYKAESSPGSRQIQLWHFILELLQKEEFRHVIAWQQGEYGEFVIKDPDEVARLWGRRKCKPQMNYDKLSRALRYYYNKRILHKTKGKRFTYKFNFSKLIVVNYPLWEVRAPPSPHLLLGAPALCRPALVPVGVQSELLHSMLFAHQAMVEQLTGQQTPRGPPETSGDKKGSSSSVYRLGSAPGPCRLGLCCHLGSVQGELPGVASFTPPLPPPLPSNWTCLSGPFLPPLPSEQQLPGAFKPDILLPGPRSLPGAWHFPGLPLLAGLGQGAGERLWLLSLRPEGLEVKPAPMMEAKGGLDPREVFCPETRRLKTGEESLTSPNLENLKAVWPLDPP
Particulars: protein: recombinant; tags: N-terminal GST; dsDNA, one strand shown. Summed up: as §1

Another assay concerns the target T8, ETS2 (Homo sapiens, UniProt P15036 1-469).
T8 sequence: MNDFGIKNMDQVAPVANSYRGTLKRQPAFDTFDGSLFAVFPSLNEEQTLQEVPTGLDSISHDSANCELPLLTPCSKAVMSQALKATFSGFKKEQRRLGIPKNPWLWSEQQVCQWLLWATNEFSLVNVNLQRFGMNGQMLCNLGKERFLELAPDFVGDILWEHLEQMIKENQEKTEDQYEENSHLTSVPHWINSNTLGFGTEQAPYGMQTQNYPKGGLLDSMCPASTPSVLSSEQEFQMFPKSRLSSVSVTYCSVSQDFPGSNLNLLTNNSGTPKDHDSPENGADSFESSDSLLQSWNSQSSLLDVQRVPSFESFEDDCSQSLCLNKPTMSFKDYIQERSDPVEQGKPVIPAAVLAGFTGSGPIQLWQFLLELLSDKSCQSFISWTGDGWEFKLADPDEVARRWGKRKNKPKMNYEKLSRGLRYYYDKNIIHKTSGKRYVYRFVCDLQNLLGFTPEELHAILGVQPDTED
Particulars: protein: recombinant; tags: N-terminal GST; dsDNA, one strand shown. Summed up: as §1

Another assay has as its target T9, SPDEF (Homo sapiens, UniProt O95238 1-335).
T9 sequence: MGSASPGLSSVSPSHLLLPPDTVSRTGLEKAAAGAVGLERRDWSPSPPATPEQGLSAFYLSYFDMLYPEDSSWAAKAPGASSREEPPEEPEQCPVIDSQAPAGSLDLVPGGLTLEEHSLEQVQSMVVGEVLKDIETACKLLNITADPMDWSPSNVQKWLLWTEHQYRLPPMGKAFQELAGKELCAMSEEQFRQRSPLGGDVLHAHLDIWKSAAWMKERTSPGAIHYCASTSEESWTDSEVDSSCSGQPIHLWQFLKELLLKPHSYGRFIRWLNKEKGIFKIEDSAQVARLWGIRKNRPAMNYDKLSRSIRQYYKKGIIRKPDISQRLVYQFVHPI
Particulars: protein: recombinant; tags: N-terminal GST; dsDNA, one strand shown. Summed up: as §1

The target of the next assay is T10, ETV7 (Homo sapiens, UniProt Q9Y603 1-341).
T10 sequence: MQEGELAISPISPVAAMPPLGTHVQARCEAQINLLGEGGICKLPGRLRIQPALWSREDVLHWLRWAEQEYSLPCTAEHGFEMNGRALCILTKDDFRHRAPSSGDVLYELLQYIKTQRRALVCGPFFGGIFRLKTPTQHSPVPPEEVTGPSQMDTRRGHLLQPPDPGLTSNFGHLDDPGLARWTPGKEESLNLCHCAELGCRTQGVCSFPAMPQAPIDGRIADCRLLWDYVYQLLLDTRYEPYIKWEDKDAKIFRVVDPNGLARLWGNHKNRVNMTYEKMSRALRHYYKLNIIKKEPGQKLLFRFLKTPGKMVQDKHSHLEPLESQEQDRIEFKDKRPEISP
Particulars: protein: recombinant; tags: N-terminal GST; dsDNA, one strand shown. The gist of the method:
as §1

For the next assay, the target named is T11, ELF5 (Homo sapiens, UniProt Q9UKW6-2 1-255).
T11 sequence: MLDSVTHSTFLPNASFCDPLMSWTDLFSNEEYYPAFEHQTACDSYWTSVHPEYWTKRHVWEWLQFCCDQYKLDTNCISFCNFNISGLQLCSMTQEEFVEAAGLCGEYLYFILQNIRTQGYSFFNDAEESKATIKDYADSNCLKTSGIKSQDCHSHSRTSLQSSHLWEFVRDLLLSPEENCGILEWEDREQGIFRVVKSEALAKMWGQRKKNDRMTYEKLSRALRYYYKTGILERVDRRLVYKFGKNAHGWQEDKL
Particulars: protein: recombinant; tags: N-terminal GST; dsDNA, one strand shown. The gist of the method:
as §1

The target of a further assay is T12, ETV3 (Homo sapiens, UniProt P41162-2 1-143).
T12 sequence: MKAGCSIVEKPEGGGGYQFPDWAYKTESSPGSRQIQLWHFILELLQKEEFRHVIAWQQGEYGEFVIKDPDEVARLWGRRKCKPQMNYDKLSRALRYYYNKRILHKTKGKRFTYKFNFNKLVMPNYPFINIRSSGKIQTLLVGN
Particulars: protein: recombinant; tags: N-terminal GST; dsDNA, one strand shown. Summed up:
as §1

The next assay addresses ETV6 (Homo sapiens, UniProt P41212 1-452). Particulars: protein: recombinant; tags: N-terminal GST; dsDNA, one strand shown. Summed up:
as §1

Drawing on article PMC7862700, “An all-to-all approach to the identification of sequence-specific readers for epigenetic DNA modifications on cytosine”, this text covers binding signal for one sequence.

ETV6, sequence (P41212 whole entry): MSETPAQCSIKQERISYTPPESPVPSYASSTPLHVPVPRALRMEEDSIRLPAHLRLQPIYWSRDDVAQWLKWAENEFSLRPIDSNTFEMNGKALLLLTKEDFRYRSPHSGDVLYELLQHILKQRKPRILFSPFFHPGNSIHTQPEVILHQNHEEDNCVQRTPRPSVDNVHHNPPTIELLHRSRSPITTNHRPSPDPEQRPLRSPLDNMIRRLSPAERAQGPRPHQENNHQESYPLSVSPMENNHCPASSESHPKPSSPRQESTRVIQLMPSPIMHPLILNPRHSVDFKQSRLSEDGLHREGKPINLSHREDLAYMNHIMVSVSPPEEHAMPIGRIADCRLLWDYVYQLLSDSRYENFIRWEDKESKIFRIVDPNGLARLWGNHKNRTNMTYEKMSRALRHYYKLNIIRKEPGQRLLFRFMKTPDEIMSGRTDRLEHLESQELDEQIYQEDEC
ETV1, sequence (P50549 whole entry): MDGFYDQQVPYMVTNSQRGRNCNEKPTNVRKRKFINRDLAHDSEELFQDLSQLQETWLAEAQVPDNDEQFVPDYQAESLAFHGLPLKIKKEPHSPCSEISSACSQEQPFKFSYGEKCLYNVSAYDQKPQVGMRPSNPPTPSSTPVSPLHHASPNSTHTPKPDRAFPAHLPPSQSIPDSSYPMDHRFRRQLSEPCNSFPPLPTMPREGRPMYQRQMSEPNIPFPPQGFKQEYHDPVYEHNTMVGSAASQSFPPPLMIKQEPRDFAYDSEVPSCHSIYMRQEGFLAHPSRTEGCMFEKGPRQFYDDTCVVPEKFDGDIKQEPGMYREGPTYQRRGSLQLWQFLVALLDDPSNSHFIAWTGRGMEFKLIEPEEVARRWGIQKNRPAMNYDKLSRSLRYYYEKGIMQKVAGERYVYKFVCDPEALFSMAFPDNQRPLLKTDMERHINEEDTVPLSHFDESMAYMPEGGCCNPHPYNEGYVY
ELF4, sequence (Q99607 whole entry): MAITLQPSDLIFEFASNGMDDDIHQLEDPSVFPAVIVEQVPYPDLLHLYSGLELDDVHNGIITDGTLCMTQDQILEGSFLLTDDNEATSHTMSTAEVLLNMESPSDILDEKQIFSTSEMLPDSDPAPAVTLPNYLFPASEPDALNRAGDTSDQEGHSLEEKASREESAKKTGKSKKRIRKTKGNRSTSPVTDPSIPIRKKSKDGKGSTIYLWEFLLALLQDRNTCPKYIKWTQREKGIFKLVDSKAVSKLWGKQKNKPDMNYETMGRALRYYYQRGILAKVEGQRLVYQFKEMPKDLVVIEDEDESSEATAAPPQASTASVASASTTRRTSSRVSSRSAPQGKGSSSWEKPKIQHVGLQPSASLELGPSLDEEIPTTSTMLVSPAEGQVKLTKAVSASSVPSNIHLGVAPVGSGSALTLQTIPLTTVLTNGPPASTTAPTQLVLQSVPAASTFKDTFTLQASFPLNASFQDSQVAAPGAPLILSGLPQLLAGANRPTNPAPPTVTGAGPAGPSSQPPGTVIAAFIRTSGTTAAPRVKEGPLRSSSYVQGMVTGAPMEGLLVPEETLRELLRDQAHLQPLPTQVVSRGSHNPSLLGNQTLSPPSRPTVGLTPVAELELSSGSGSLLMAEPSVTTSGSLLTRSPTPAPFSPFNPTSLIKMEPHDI

Consider CTCTTA, for which the binding signal with FEV was 1.34 fold enrichment (6-mer frequency, TF over GST control); with ETV5, 1.41 fold enrichment (6-mer frequency, TF over GST control); in the assay with HSF1, 1.52 fold enrichment (6-mer frequency, TF over GST control); in the assay with SPIC, 1.4 fold enrichment (6-mer frequency, TF over GST control); with ELF4 it was 1.32 fold enrichment (6-mer frequency, TF over GST control); with ELK4, 1.34 fold enrichment (6-mer frequency, TF over GST control). Besides, the binding signal in the assay with ETV2 is 1.49 fold enrichment (6-mer frequency, TF over GST control); in the assay with ELF3, 1.27 fold enrichment (6-mer frequency, TF over GST control); in the assay with CRX, 2.2 fold enrichment (6-mer frequency, TF over GST control); with ETV1, 1.38 fold enrichment (6-mer frequency, TF over GST control); with ERF it was 1.45 fold enrichment (6-mer frequency, TF over GST control); in the assay with ETV3L, 1.5 fold enrichment (6-mer frequency, TF over GST control). Also, the binding signal with ETS2 was 1.33 fold enrichment (6-mer frequency, TF over GST control); in the assay with SPDEF it was 1.24 fold enrichment (6-mer frequency, TF over GST control); in the assay with ETV7, 1.28 fold enrichment (6-mer frequency, TF over GST control); with ELF5, 1.31 fold enrichment (6-mer frequency, TF over GST control); with ETV3, 1.38 fold enrichment (6-mer frequency, TF over GST control); in the assay with ETV6 it was 1.39 fold enrichment (6-mer frequency, TF over GST control).
